# Active and inactive are the calls of the source.
# Experiments:
# Albumin (Bos taurus) = Albumin (Bos taurus) (UniProt P02769); assay: bovine serum albumin binders on microarray, profiling panel, artefact control for SMM control protein annotation, biochemical, small-molecule microarray, Alexa647 label, 635/667 nm fluorescence (AID 1118); settings: BSA-A647 binding, fluorescence 635 nm, higher = more signal;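 note: score merges 667 nm emission intensity and signal-to-noise per printed compound spot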
# [1] = small-molecule microarray binders of probe aXIP, primary screen, biochemical, NeuroSMM set, 635/667 nm fluorescence (AID 1119); settings: higher = more signal, called active from +8 up or from −8 down;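 note: probe is the protein aXip251-270 applied at 1 µg/mL to compound-printed slides; binding of probe to printed compounds measured as 667 nm fluorescence plus signal to noise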
# [2] = small-molecule binders of probe aNOTCH3, primary screen, biochemical, small-molecule microarray, 635/667 nm fluorescence (AID 1120); settings: higher = more signal;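 note: probe is a biotin-tagged antibody raised against NOTCH3 rather than NOTCH3 protein; score merges spot fluorescence near 667 nm with spot signal to noise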
# [3] = small-molecule binders of probe aNOTCH2, primary screen, biochemical, small-molecule microarray, 635/667 nm fluorescence (AID 1121); settings: higher = more signal;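 note: score merges feature fluorescence read at 667 nm with its signal to noise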
# [4] = molecular target: Carbonic anhydrase 2 (Homo sapiens) (UniProt P00918); assay: CAII small-molecule binders, profiling panel, biochemical, small-molecule microarray, Alexa647-labelled CAII (AID 1122); settings: CAII-A647 binding fluorescence, higher = more signal
# [5] = COS7 lysate on small-molecule microarray, probe aHis, 635 nm (AID 1123); settings: COS7 cell lysate, fluorescence, higher = more signal;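 note: z-score combines 667nm fluorescence intensity with signal-to-noise per printed compound spot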
# [6] = compound binding in COS7 lysate, probe aLAP1, primary screen, cell lysate, small-molecule microarray (AID 1124); settings: probe aLAP1, fluorescence, higher = more signal;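 note: lysate comes from COS7 cells expressing LAP1 and is applied at 0.3 µg/mL; score merges spot fluorescence near 667 nm with signal-to-noise over triplicate slides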
# Sam68 (KHDRBS1) = assay: Sam68 small-molecule binders, primary screen, biochemical, small-molecule microarray, 635 nm fluorescence (AID 1125); settings: small-molecule microarray binding, higher = more signal;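 note: score merges 667 nm channel intensity with signal to noise over triplicate slides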
# [7] = system: Chordin-like protein 2 (CHRDL2); assay: CHRDL2 small-molecule binders, primary screen, biochemical, small-molecule microarray, 635 nm fluorescence (AID 1126); settings: small-molecule microarray binding, fluorescence 635 nm; higher = more signal;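 note: printed compound slides probed with Chrdl2 protein at 4 µg/mL for 1 h at 4 C; score merges 667 nm emission intensity with signal to noise over three replicate slides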
# [8] = molecular target: Concanavalin-A (Canavalia ensiformis) (UniProt P02866); assay: ConA small-molecule binders, primary screen, artefact control for SMM control protein annotation, biochemical, small-molecule microarray, Alexa647 label, 635 nm (AID 1127); settings: ConA-A647 binding fluorescence, higher = more signal;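 note: z combines 667 nm emission intensity with signal-to-noise across three replicate slides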
# [9] = anti-His antibody binders, primary screen, artefact control for SMM control protein annotation, biochemical, small-molecule microarray, 635 nm fluorescence (AID 1128); settings: anti-His Alexa647 antibody binding, higher = more signal;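 note: score merges feature fluorescence with signal-to-noise for each printed compound spot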
# [10] = system: Human papillomavirus type 1a E7 protein (residues 1-88); assay: HPV1a E7 small-molecule binders, primary screen, biochemical, small-molecule microarray, residues 1-88, 635 nm (AID 1129); settings: small-molecule microarray binding, fluorescence 635 nm; higher = more signal
# [11] = molecular target: Focal adhesion kinase 1 (Homo sapiens) (UniProt Q05397); assay: small-molecule microarray binders of FAK, primary screen, biochemical, 635/667 nm fluorescence, BSA, DTT (AID 1130); settings: PTK2 binding, 635 nm fluorescence, higher = more signal;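 note: composite of spot emission at 667 nm and signal to noise over triplicate slides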
# [12] = system: Fibrinogen (Alexa647-labelled); assay: fibrinogen binders on compound microarrays, profiling panel, artefact control for SMM control-protein annotation, biochemical, small-molecule microarray, 635/667 nm fluorescence (AID 1131); settings: fibrinogen-A647 binding fluorescence, higher = more signal;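 note: z-score merges 667 nm fluorescence with per-spot signal-to-noise over triplicate slides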
# [13] = molecular target: Follistatin (Homo sapiens) (UniProt P19883); assay: follistatin binders on small-molecule microarrays, primary screen, biochemical, small-molecule microarray, 635/667 nm fluorescence (AID 1132); settings: FST binding, 635 nm fluorescence, higher = more signal
# [14] = molecular target: Fibroblast growth factor 2 (Homo sapiens) (UniProt P09038); assay: FGF2 binders on small-molecule microarrays, primary screen, biochemical, small-molecule microarray, 635/667 nm fluorescence (AID 1133); settings: small-molecule microarray binding, FGF2, fluorescence 635/667; higher = more signal
# [15] = mitochondrial membrane potential change in A549 cells, profiling panel, cell-based, JC-1 fluorescence, basal, 24 h, 100 nL (AID 1138); settings: higher = more signal;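 note: A549 lung adenocarcinoma cells under basal conditions with no added stimulus; test concentration not given here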
# Lefty1 = Lefty1 binders on small-molecule microarrays, primary screen, biochemical, small-molecule microarray, 635/667 nm fluorescence (AID 1139); settings: small-molecule microarray binding, fluorescence 635/667; higher = more signal
# [16] = system: wheat germ agglutinin (Triticum aestivum), Alexa647-labelled; assay: wheat germ agglutinin binders on compound microarrays, profiling panel, artefact control for SMM control-protein annotation, biochemical, small-molecule microarray, 635/667 nm fluorescence (AID 1140); settings: WGA-A647 binding, 635 nm fluorescence, higher = more signal;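 note: score merges 667 nm feature emission with signal to noise over triplicate slides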
# [17] = molecular target: Luciferin 4-monooxygenase (Photinus pyralis) (UniProt P08659); assay: firefly luciferase enzyme inhibitors, primary screen, biochemical, luminescence, purified enzyme, 2006 set (AID 1141); settings: SteadyGlo luminescence, 30 min, higher = more signal, called active from +8 up or from −8 down;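 note: cell-free assay with purified firefly luciferase at 100 ng per well in PBS; test concentration not given here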
# Chain of Luciferin 4-monooxygenase (Photinus pyralis) (P08659 whole entry, looked up): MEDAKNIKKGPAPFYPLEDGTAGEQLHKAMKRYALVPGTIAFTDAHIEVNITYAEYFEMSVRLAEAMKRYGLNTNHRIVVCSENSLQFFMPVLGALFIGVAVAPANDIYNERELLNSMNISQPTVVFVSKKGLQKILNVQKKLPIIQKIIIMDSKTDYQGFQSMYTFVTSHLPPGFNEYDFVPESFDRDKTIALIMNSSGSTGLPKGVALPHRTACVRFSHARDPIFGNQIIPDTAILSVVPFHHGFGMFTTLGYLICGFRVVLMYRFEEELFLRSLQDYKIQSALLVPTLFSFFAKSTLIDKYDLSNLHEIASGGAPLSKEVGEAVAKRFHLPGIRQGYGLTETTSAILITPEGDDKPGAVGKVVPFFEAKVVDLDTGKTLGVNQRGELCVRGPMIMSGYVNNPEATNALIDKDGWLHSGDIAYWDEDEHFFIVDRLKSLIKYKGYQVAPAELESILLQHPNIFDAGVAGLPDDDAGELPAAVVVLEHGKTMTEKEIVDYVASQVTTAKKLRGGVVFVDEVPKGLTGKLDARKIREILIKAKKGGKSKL
# Chain of Fibroblast growth factor 2 (Homo sapiens) (P09038 whole entry, looked up): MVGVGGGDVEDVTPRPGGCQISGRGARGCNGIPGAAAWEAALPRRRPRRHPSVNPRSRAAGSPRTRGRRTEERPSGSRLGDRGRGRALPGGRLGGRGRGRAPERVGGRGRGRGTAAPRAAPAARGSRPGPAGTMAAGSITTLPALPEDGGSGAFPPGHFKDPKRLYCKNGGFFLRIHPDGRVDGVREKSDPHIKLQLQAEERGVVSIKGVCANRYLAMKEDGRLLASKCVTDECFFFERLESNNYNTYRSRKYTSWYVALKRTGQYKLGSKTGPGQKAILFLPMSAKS
# Chain of Focal adhesion kinase 1 (Homo sapiens) (Q05397 whole entry, looked up): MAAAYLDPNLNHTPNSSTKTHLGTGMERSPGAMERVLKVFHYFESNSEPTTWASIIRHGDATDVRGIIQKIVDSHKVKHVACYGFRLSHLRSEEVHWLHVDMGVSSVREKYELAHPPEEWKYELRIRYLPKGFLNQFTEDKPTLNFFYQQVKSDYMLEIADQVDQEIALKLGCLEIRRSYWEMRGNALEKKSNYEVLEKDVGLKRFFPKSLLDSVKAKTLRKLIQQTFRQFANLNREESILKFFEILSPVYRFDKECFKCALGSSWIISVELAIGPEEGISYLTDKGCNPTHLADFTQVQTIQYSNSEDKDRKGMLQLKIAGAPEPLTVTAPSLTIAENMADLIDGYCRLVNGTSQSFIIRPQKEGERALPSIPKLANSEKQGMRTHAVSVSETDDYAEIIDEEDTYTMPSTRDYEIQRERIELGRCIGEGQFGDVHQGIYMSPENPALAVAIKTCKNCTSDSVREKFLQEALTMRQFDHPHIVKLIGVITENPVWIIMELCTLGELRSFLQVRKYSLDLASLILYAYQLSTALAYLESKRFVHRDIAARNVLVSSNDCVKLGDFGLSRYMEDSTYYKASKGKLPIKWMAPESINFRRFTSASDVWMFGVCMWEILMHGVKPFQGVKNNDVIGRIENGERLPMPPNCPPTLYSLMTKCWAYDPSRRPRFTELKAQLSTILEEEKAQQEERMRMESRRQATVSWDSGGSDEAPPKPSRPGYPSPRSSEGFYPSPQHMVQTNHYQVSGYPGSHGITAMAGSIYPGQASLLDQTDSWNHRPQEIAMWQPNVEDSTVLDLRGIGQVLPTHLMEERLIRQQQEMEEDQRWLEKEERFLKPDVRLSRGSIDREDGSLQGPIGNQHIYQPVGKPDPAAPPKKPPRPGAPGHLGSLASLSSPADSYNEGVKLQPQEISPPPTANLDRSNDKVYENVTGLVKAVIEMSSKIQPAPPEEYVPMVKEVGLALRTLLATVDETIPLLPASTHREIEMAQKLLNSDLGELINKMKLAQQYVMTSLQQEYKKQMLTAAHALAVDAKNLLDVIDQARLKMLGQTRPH
# Chain of Follistatin (Homo sapiens) (P19883 whole entry, looked up): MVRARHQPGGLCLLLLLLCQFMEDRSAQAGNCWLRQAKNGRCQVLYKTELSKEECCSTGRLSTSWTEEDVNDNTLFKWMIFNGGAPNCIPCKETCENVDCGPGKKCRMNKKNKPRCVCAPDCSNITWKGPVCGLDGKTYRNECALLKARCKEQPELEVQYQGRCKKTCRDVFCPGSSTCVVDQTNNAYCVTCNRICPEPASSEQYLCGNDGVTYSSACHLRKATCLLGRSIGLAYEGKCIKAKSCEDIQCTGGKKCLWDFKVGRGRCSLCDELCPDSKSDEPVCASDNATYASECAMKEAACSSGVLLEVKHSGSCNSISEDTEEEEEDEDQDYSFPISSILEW
# Chain of Concanavalin-A (Canavalia ensiformis) (P02866 whole entry, looked up): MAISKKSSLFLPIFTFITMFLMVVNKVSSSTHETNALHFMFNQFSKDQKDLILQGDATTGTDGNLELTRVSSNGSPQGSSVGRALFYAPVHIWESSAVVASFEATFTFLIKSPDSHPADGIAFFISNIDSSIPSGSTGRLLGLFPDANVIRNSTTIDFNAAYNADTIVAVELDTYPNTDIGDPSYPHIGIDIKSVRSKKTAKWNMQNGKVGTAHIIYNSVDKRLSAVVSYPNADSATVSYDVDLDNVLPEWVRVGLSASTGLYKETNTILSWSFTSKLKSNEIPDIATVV
# Chain of Albumin (Bos taurus) (P02769 whole entry, looked up): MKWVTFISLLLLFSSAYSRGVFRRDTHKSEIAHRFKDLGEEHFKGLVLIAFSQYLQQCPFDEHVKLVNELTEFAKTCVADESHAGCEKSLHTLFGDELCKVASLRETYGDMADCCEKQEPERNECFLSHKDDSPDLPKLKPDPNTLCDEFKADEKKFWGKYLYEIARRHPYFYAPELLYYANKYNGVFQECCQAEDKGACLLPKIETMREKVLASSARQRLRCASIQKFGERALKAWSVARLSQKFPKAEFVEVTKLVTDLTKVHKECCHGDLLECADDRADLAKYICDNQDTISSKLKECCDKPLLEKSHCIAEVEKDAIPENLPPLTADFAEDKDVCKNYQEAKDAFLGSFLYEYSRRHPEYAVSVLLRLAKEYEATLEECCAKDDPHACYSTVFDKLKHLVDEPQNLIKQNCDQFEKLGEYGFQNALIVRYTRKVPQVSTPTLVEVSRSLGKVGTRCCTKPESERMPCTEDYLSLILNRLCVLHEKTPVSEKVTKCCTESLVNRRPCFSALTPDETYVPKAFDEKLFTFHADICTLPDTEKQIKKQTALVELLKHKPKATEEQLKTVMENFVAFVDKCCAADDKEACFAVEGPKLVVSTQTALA
Compound,composite z-score (Albumin (Bos taurus)),composite Z-score [1],composite z-score [2],composite z-score [3],composite z-score [4],composite z-score [5],composite z-score [6],composite z-score (Sam68 (KHDRBS1)),composite z-score [7],composite z-score [8],composite z-score [9],composite z-score [10],composite z-score [11],composite z-score [12],composite z-score [13],composite z-score [14],z-score [15],composite z-score (Lefty1),composite z-score [16],z-score [17]
Cc1ccc(S[C@]2(C(=O)NCCN3CCOCC3)CC(=O)N(Cc3cc(C(F)(F)F)cc(C(F)(F)F)c3)[C@@H]2c2ccc(CO)cc2)cc1,0.0152,-0.654 (inactive),-0.304,-0.0846,0.78,0.244,0.248,-0.142,-1.01,-0.664,-1.03,0.624,0.151,-0.899,-1.09,-1.21,1.59,-1.1,-1.54,-0.682 (inactive)
C=C(/C(=C/C[C@H](OC(C)=O)c1cccc(OCCO)c1)c1cc(C(=O)OC)ccc1OC)C(C)C,0.103,0.307 (inactive),-0.0918,-0.126,0.38,0.866,0.172,0.177,-0.767,-0.319,-0.604,-0.389,0.445,-0.624,-0.288,-0.0132,3.18,-0.0603,-0.907,-1.84 (inactive)
C=C(C(=O)CC[C@@H](OC(C)=O)c1ccccc1OCCO)C(C)C,-0.952,0.222 (inactive),-0.0647,-0.167,0.664,-0.152,-0.0507,-0.247,-0.38,-0.779,0.138,-1.28,-0.485,-0.314,0.164,0.398,1.29,0.342,-0.242,-1.35 (inactive)
CO[C@H]1O[C@H](CO)[C@@H](OC(=O)Nc2ccccc2)[C@H](OC(=O)Nc2ccccc2-c2ccccc2)[C@H]1OC(=O)Nc1ccccc1-c1ccccc1,0.925,0.563 (inactive),-0.0903,-0.103,0.556,1.63,0.463,1.3,-0.159,1.19,2.03,1.23,1.17,0.903,0.754,0.292,-1.05,0.601,1.19,-0.864 (inactive)
COC(=O)C1=CC(c2ccc(CO)cc2)=CC(c2cccs2)N(C)C=C1C(=O)OC (stereo not given),0.208,0.875 (inactive),-0.0023,-0.14,0.589,2,0.387,0.494,-1.14,0.494,1.48,-0.351,1.18,-0.141,0.23,-0.485,1.08,-0.116,0.84,-0.822 (inactive)
C=C(C(=O)CC[C@H](OC(C)=O)c1ccc(CO)o1)C(C)C,-0.348,0.481 (inactive),-0.0264,-0.0795,0.614,0.297,0.629,0.596,-0.413,-0.0824,-0.361,-0.0631,0.384,0.4,0.853,1.01,0.191,0.299,-0.432,-2.12 (inactive)
O=C1N(CCS(=O)(=O)c2ccccc2)Cc2ccccc2[C@@H]2OC(c3ccc(OCCCO)cc3)=N[C@]12Cc1ccccc1,-0.0444,1.83 (inactive),0.165,0.0042,0.742,2.84,0.599,1.29,0.286,1.13,3.33,1.27,0.526,0.988,1.34,1.68,-0.0106,1.1,1.23,-2.12 (inactive)
CC(C)C[C@@H]1NC(=O)[C@@]23C(=O)N[C@@H](Cc4ccccc4)C2[C@H](C)[C@@]2(C)O[C@H]2C3/C=C/CC/C=C/CNC(=O)[C@@H](C)NC1=O (stereo not given in full),-1.38,-0.162 (inactive),0.0426,-0.179,-0.515,-0.262,0.0036,0.179,0.906,0.204,-0.764,-0.649,0.138,-0.875,1.23,1.12,-0.168,1.5,-0.578,-0.8 (inactive)
CCCCCN1CC=CC23O[C@@H]4/C=C\CCC(C)OC(=O)C4[C@H]2C(=O)N(CCCO)[C@@H]3C1=O (stereo not given in full),-1.27,0.58 (inactive),-0.357,-0.161,0.97,0.1,1.62,-0.237,-1.15,-0.521,-1.7,-0.719,-0.249,-1.63,-1.3,-0.965,0.684,-1.2,-1.08,-0.637 (inactive)
